Pf growth 48h: Primary qHTS for delayed death inhibitors of the malarial parasite plastid, 48 hour incubation; P. falciparum luciferase growth in erythrocytes, 48 h; Potency, µM (top dose mostly 28.7 µM), inactives show at the top dose activity change, negative = inhibition, hits mostly inhibitors; actives 5.9% (n = 310,000); note: potency is the fitted concentration of half-maximal effect
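Read-out is firefly luciferase luminescence from an integrated reporter in P. falciparum, so falling signal marks reduced parasite growth. Infected erythrocytes were at 2% hematocrit and 0.1% parasitemia (final) in Albumax-supplemented RPMI 1640.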
HCMV antiviral: qHTS Assay for inhibitors of the human cytomegalovirus (HCMV) | HFF cells, HCMV-luciferase reporter, 72 h; active compounds read low | activity change, negative = inhibition, % at 57.5 µM | actives 4.5% (n = 410,000) | AID 1259415, 2018; in the data active = activity change below about -60%; inconclusive = no clear call, values can overlap the other calls; inactive = above about -39%
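Screen run at 2 compound doses on HFFs infected with reporter HCMV, MOI 1 PFU/cell. Luciferase activity from cell lysates at 72 h post infection gave inhibition relative to buffer-only and Salinomycin wells.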
HCV inh: qHTS Assay for Inhibitors of Hepatitis C Virus (HCV); actives 3.4% (n = 340,000); Potency, µM (highest dose often 41.8 µM), without a hit: at the highest dose activity change, negative = inhibition, actives largely listed as inhibitors; Huh7.5.1 HCVcc-Cre infection, luciferase reporter, 44 h; AID 651820, 2012; note: potency is the fitted concentration of half-maximal effect
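A cell-based infection assay in which seeded cells (1,000 per well) receive test compound after 4 h, are inoculated with HCVcc-Cre at approximately 0.5 moi, and are incubated 44 h before luminescence detection.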
Pf growth 96h: Primary qHTS for delayed death inhibitors of the malarial parasite plastid, 96 hour incubation. P. falciparum luciferase reporter growth, 96 h. Potency, µM (top dose mostly 28.7 µM), for inactives: at the top dose activity change, negative = inhibition, most hits filed as inhibitors. actives 6.9% (n = 320,000). AID 504834, 2011; note: potency is the fitted concentration of half-maximal effect
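Parasite growth measured via integrated firefly luciferase reporter in P. falciparum. Infected erythrocytes at 2% hematocrit, 0.05% parasitemia final were treated 96 hours at 37 C under 5% CO2, and luminescence was read.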
* marks the source's active call; other numbers are inactive results; i = inactive; ? = inconclusive; nt = no result shown. Only some compounds are listed: those with a hit (about 13% of all), similar ones and a draw of the others. Unless noted, calls come from the whole dose curve; as a rule, active = well fitted inhibition curve with a large enough effect; inconclusive = small, poorly fitted or top-dose-only effect, or another doubt; inactive = no such curve, though single readings can be large or run the other way. % is set by controls: 0 for no effect and ±100 for the full control effect.

SMILES | Pf growth 48h | HCMV antiviral | HCV inh | Pf growth 96h
COC(=O)C12OCC34C(CC5C(C)=C(O)C(=O)CC5(C)C3C(O)C1O)OC(=O)C(OC(=O)/C=C(\C)C(C)C)C24 (centres undefined) | nt | -98* | ? | nt
O=C(Nc1ccc(OCC(F)(F)C(F)F)c(C(F)(F)F)c1)c1ccc(Cl)cc1 | nt | -95* | 7.9µM* | nt
Cn1c(=O)c2c(SCC(=O)Nc3ccc4c(c3)OCCO4)nc(CC(C)(C)C)nc2n(C)c1=O | 8% | -64* | -1% | ?
CS(=O)(=O)Oc1ccc(Br)cc1/C=C1/N=C(c2ccco2)OC1=O | -8% | -10 | -2% | 10µM*
CCOC(=O)COc1cccc2c(=O)n(CC(=O)NCc3ccc(F)cc3)ccc12 | -7% | ? | 10% | 26%
CCOc1cccc(C(=O)Nc2ccc(NC(=O)c3ccccc3)c(C)c2)c1 | ? | 85 | ? | 1%
O=C(CSc1nc(=O)[nH]c2c1CCCC2)NCc1ccc(Cl)cc1 | nt | -27 | nt | nt
COC(=O)C(CCSC)NC(=O)c1cc2c(n(-c3ccc(Cl)cc3)c1=O)CCCC2=O (centres undefined) | nt | 20 | nt | nt
Cc1ccc(S(=O)(=O)N2CCCC2=O)c(C)c1N(C)S(C)(=O)=O | 1% | 6 | -4% | 8.3µM*
CSCCC(c1nc2ccccc2[nH]1)n1c(-c2cc(C(F)(F)F)cc(C(F)(F)F)c2)nc2ccccc21 (centres undefined) | nt | -27 | nt | nt
O=C(Nc1cccc(C(F)(F)F)c1)Nc1ccc2snnc2c1 | nt | -105* | nt | nt
CCCCCCCCCCCCCCCC[n+]1cccc2ccccc21 | 0.83µM* | -98* | 4.5µM* | ?
C=CCN1CC[C@]23CCCCC2[C@H]1Cc1ccc(O)cc13 (some centres undefined) | ? | nt | nt | 15µM*
C[C@@H](NCCc1ccc(O)cc1)[C@@H](O)c1ccc(O)cc1 | nt | 103 | 6% | nt
Cc1ccc2c(c1)CCO[C@@]21O[C@H](CCO)C[C@H](O)[C@H]1O | nt | 4 | nt | nt
Cn1c(/C=C/c2cccc([N+](=O)[O-])c2)nc2ccccc2c1=O | 15% | -61* | -15% | ?
CC(C)CCNC(=O)c1ccc2c(c1)N(Cc1ccccc1F)C(=O)c1ccccc1S2(=O)=O | nt | 22 | nt | nt
CCCCCCCCOC(=O)CCn1[nH]c(=O)c2ccccc2c1=O | ? | -5 | 20% | 10µM*
CCc1ccccc1NC1c2ccccc2C(=O)N1c1cc(C)ccn1 (centres undefined) | 13µM* | 7 | 5% | 50%
Cc1[nH]c2ccccc2c1/C=N/Nc1ccccn1 | 0% | -14 | nt | 10µM*
CCN(CC)S(=O)(=O)c1ccc(N2C(=O)CC2(/C=C/c2ccccc2)C(=O)NC2CCCC2)cc1 (centres undefined) | ? | -32 | 8% | ?
CCc1ccccc1NC(=O)CSc1ncc(S(=O)(=O)c2ccccc2)c(N)n1 | nt | -14 | nt | nt
Cc1cc(=O)c2c(ccc3c(=O)cc(C)[nH]c32)[nH]1 | nt | 2 | nt | nt
O=C(COC(=O)c1cc(S(=O)(=O)N2CCOCC2)ccc1F)NCCc1ccc(F)cc1 | nt | -9 | 11% | nt
Cc1ccc(CN2CCN(Cc3ccc(-n4cccn4)cc3C)CC2CCO)cc1 (centres undefined) | 10µM* | ? | -25% | 25%
SMILES | Pf growth 48h | HCMV antiviral | HCV inh | Pf growth 96h
Cc1nn(-c2ccccc2)c(Cl)c1C(=O)NNC(=O)c1ccccc1O | ? | 62 | 10µM* | -6%
CCOC(=O)[C@]12CCC=C1N(Cc1ccc(Cl)cc1Cl)C(=O)[C@H](CC(=O)N1CCSCC1)C2 | nt | -31 | nt | nt
CCc1ccc(NC(=O)N2CCOc3ccc(Cl)cc32)cc1 | nt | 17 | nt | nt
COCCn1c(SCC(=O)NCc2ccccc2)nc2ccccc21 | 0% | -17 | -19% | -20%
CCC1=C/C(=C/N(C)c2ccccc2)C(=O)S1 | nt | 43 | -11% | ?
Cc1cccc(NC(=S)N/N=C/c2ccc([N+](=O)[O-])s2)c1 | ? | -93* | 8.9µM* | ?
CC(=O)c1ccc(N2CCN(C(=O)c3cc(-c4ccncc4)nc4ccc(Br)cc34)CC2)cc1 | 13µM* | 30 | -22% | -15%
COc1ccc(-c2cc(-c3ccccc3)nc(N3CCCC3)n2)cc1OC | 9.3µM* | 2 | 3.5µM* | 0%
COc1ccc(CNC(=O)CN(Cc2ccc(Cl)cc2)S(=O)(=O)c2ccccc2)cc1 | -18% | -2 | -12% | nt
Cc1csc(NC(=O)C2CC(=O)N(c3ccc4c(c3)OCCO4)C2)n1 (centres undefined) | -2% | 14 | -13% | ?
COc1ccc(CNc2nc(-c3ccc(OC)c(OC)c3)cc(C(F)(F)F)n2)cc1 | nt | 6 | nt | nt
COC(=O)C1=C(C)N(Cc2ccccc2)C(=NCCc2c[nH]c3ccccc23)N[C@H]1c1ccccc1 | ? | nt | ? | 8.3µM*
C=CCC[C@H](Cc1ccc(F)cc1)C(=O)OC[C@H](C)NC(=O)[C@H](CC=C)CC(=O)NCCO | nt | -69* | 5% | nt

Screens from PubChem BioAssay.
